High-throughput results (PubChem BioAssay)
KB-V1 cytotox: KB-V1 MDR subline cytotoxicity; 3.4% of 400,000 active; AID 1347076; KB-V1 MDR cells viability, CellTiter-Glo, 72 h; Potency, µM (series often up to 46.1 µM), most hits filed as cytotoxic; further: nearly all actives have a fitted effect of over 60% in size
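KB-V1 MDR subline cells in DMEM (phenol-red free, 10% FBS) exposed to compounds in qHTS concentration series for 72 h at 37 degrees C. Viability read by CellTiter-Glo luminescence; concentration-effect curves fitted after normalization and correction.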
Gal4-VP16 FLuc: Gal4-VP16 reporter inhibition counter-screen; Drosophila S2 Gal4-VP16 UAS-luciferase, luminescence, 20 h; AID 2546; 3.5% of 310,000 active; Potency, µM (series often up to 53.6 µM), actives largely listed as inhibitors;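 further: Gal4-VP16 expression switched on by copper sulfate through the metallothionein promoter; nearly all actives have a fitted effect of over 50% in size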
RORg inh: inhibitors of mouse ROR gamma transcriptional activity; P51450; Drosophila S2 Gal4-RORgamma UAS-luciferase reporter, 20 h; Potency, µM (top dose mostly 53.6 µM), most hits filed as inhibitors; 5.4% of 310,000 active; AID 2551; further: nearly all actives have a fitted effect of over 60% in size
Target sequence (P51450 whole entry, looked up, the tested form may be a part): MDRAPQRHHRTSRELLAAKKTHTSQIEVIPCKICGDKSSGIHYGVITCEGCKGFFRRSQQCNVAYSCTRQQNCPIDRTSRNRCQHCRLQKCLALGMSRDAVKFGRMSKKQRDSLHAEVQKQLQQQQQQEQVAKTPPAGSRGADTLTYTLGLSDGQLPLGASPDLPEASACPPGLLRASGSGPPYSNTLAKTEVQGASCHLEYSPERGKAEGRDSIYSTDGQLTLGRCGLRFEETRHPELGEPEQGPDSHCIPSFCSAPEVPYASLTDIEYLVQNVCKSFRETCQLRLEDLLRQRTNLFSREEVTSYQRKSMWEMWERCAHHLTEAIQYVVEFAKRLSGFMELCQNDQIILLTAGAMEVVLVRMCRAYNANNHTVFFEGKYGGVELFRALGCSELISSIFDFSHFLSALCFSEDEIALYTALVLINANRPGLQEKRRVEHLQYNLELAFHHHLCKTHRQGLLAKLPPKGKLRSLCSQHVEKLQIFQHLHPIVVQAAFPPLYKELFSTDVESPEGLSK
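Luminescence from a UAS-regulated Photinus luciferase reporter in stably transfected Drosophila Schneider cells is measured; decreased signal marks ROR gamma inhibition. Fusion expression is induced by 700 uM copper sulfate for 20 hr.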
KB-3-1 cytotox: kills parental KB-3-1 adenocarcinoma cells | KB-3-1 viability, CellTiter-Glo ATP luminescence, 72 h | Potency, µM (titrated, usually from 46.1 µM), hits mostly cytotoxic | 1.4% of 400,000 active; further: nearly all actives have a fitted effect of over 60% in size
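Parental KB-3-1 adenocarcinoma cells in phenol-red-free DMEM with 10% FBS were pin-treated with compounds at several concentrations, incubated 72 h at 37 °C, and viability read by CellTiter-Glo luminescence; concentration-effect curves were fitted after normalization.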
SW480 rereplic: DNA re-replication induction in SW480 cells; SW480 DNA re-replication, Hoechst DNA content imaging, 48 h; Potency, µM (top dose mostly 46.1 µM), actives largely listed as activators; 1.8% of 340,000 active; further: nearly all actives have a fitted effect of over 55% in size
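First, 250 cells per well were seeded. Next, compound or vehicle (23 nL) was pinned in, plates sat 48 hr at 37 C. Finally Hoechst was added for 40 min before fluorescence scanning.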
MCF10A rereplic: induces DNA re-replication in MCF 10a normal breast cells; MCF 10A DNA re-replication, Hoechst nuclear intensity, 48 h; Potency, µM (top dose mostly 46.1 µM), most hits filed as activators; 2.9% of 350,000 active; further: nearly all actives have a fitted effect of over 50% in size
Numbers stand for hits; i = inactive; ? = inconclusive; nt = no result given; ! = not confirmed by another sample; [ ] = another dose, or the depositor's remark. Compounds with a hit are over-represented: about 10% of the library has one in this group of screens. The call rests on the fitted dose curve; in most records, active means well fitted curve in the direction sought with a large enough effect; inconclusive means small, poorly fitted or top-dose-only effect, or another doubt; inactive means no such curve, though single readings can be large; an effect the other way counts as inactive or inconclusive.

SMILES	KB-V1 cytotox	Gal4-VP16 FLuc	RORg inh	KB-3-1 cytotox	SW480 rereplic	MCF10A rereplic
S=C1Nc2ccccc2Sc2ccccc21	i	5µM	2µM	i	i	?
CC(C)(C)c1o[nH]c(=O)c1C[C@H](N)C(=O)O	nt	i	i	nt	nt	nt
O=[N+]([O-])c1cccc(CN2CC=C(c3ccc(F)cc3)CC2)c1	i	i	i	9.2µM	i	i
C[C@@H](Cc1ccc(O)cc1)NC[C@@H](O)c1cc(O)cc(O)c1	nt	i	i	nt	i	i
CN1C(=O)/C(=C/c2ccc(Cl)s2)C(=O)NC1=S	i	13µM	11µM	i	?	?
C=C(C)[C@H]1CC[C@]2(C(=O)O)CC[C@]3(C)[C@@H](CC[C@H]4[C@@]5(C)CC[C@@H](O)C(C)(C)[C@@H]5CC[C@@]43C)[C@H]12	nt	i	i	nt	nt	nt
O=[N+]([O-])c1cc(Cl)c(Cl)cc1Cl	i	i	i	i	i	i
COc1cc([C@@H]2c3cc4c(cc3[C@H](OC(C)=O)[C@H]3COC(=O)[C@@H]23)OCO4)cc(OC)c1OC	?	nt	nt	0.65µM	nt	nt
Cc1ccc(OCCn2cccc2/C=C2/C(=O)NC(=O)N(Cc3ccco3)C2=O)cc1	i	?	i	i	i	?
COc1ccc(C2=CC(c3ccc4c(c3)OCO4)c3c(c4ccccc4oc3=O)O2)cc1OC (stereo not drawn)	2.6µM	nt	nt	2.9µM	6.5µM	2.6µM
CCc1cc(=O)oc2c(C)c(OCC(=O)N3CCC[C@@H]3C(=O)O)ccc12	i	i	i	i	i	i
CC1CC2OC2/C=C\C=C/C(=O)Cc2c(Cl)c(O)cc(O)c2C(=O)O1 (stereo not drawn)	nt	10µM	7.9µM	nt	nt	nt
Cc1cc(O)c2c3c(c(=O)oc2c1)CCC(C)C3 (stereo not drawn)	i	20µM	?	i	i	?
O=C(N/N=C\C1C(=O)NC(=S)N(c2ccccc2)C1=O)c1ccc(O)cc1 (stereo not drawn)	i	2.5µM	1.4µM	i	i	i
Clc1nc(Cl)nc(Cl)n1	nt	i	i	nt	nt	nt
O=[N+]([O-])c1cc(O)c(O)c([N+](=O)[O-])c1	i	i	22µM	i	i	?
C/C=C1/CN2CC[C@]34C(=C(C=O)[C@@H]1C[C@H]23)Nc1c(O)cccc14	nt	i	i	nt	nt	nt
COc1cc(C2c3cc4c(c(O)c3CC3COC(=O)C32)OCO4)cc(OC)c1OC (stereo not drawn)	0.18µM!	i	i	0.0082µM!	0.052µM	?
O=[N+]([O-])c1ccc(O)c([N+](=O)[O-])c1	?	22µM	?	i	i	i
CCOC(=O)N1CCN(c2ccc(Cl)c(Cl)c2)CC1	i	i[0.365 µM]	?	i	i	i
CC(C)CCNC(=O)CSc1nc2ccccc2c(=O)[nH]1	16µM	i	i	i	i	i
COc1ccc(S(=O)(=O)Nc2cc([N+](=O)[O-])ccc2OC)cc1	18µM	i	i	?	?	?
CC(C)(C)OC(=O)N(CCc1ccccc1)Cc1ccc(OCc2cccc(NC(=O)c3ccccc3)c2)cc1	i	nt	nt	i	?	i
COC1C(O)C(C)OC(OC2CCC3(C)C(CCC4C3C(O)CC3(C)C(C5=CC(=O)OC5)CCC43O)C2)C1O (stereo not drawn)	0.184µM	nt	nt	0.206µM	1.3µM	0.259µM
Nc1ccc([N+](=O)[O-])cc1O	nt	?	i	nt	nt	nt
COc1ccc(/C=N\NC(=O)c2cccc(F)c2)cc1COc1ccccc1	?	nt	nt	i	1.5µM	?
COc1ccc(C2CC(=O)Oc3c2c(=O)oc2ccccc32)c(OC)c1OC (stereo not drawn)	i	nt	nt	?	nt	nt
CCOC(=O)c1ccc(NC(=O)c2cccn(Cc3ccccc3F)c2=O)cc1	5.8µM	nt	nt	i	nt	nt
